Values joined by “and” are separate entries in the source; they are usually repeats but may differ in a detail not shown here. Equal entries are not always repeated. The panel holds about 83,000 compounds, 20% with a hit somewhere; the sample as a whole holds those more often.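 Compound tested at a single concentration for 48 hours in 96-well plates; a percent growth value below 10 was scored as active.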 Active and inactive are the calls of the source.
Experiments:
Assay in all cases: NCI-60 one-dose screen, 48 h (100 = growth as untreated, 0 = no growth, -100 = all killed)
NCI-H23 lung = tested on: NCI-H23 lung
NCI-H226 lung = tested on: NCI-H226 lung
NCI-H322M lung = tested on: NCI-H322M lung
HOP-62 NSCLC = details: 10 µM unless noted
NCI-H460 lung = tested on: NCI-H460 lung
HOP-92 NSCLC = tested on: HOP-92 NSCLC
NCI-H522 lung = tested on: NCI-H522 lung
A549/ATCC NSCLC = tested on: A549/ATCC NSCLC
786-0 renal = tested on: 786-0 renal
COLO 205 colon = details: 10 µM unless noted
DU-145 prostate = tested on: DU-145 prostate
K-562 leukemia = tested on: K-562 leukemia
MALME-3M melanoma = tested on: MALME-3M melanoma
MDA-MB-231 breast = tested on: MDA-MB-231 breast
RXF 393 renal = tested on: RXF 393 renal
SF-268 CNS = tested on: SF-268 CNS
SF-295 CNS = tested on: SF-295 CNS
SF-539 CNS = tested on: SF-539 CNS
UACC-257 melanoma = tested on: UACC-257 melanoma
M14 melanoma = tested on: M14 melanoma

Measured: growth

C#CCN(C)Cc1ccccc1
inactive: NCI-H23 lung; 10 µM unless noted 106% and 104% | NCI-H226 lung; 10 µM unless noted 91.6% and 95.2% | NCI-H322M lung; 10 µM unless noted 99.3% and 450% | HOP-62 NSCLC 93.5% and 89.6% | NCI-H460 lung; 10 µM unless noted 110% and 104% | HOP-92 NSCLC; 10 µM unless noted 100% | NCI-H522 lung; 10 µM unless noted 100% and 92.5% | A549/ATCC NSCLC; 10 µM unless noted 102% and 101% | 786-0 renal; 10 µM unless noted 95.5% and 70.4% | COLO 205 colon 108% and 122% | DU-145 prostate; 10 µM unless noted 111% | K-562 leukemia; 10 µM unless noted 95.9% and 94.2% | MALME-3M melanoma; 10 µM unless noted 100% and 305% | MDA-MB-231 breast; 10 µM unless noted 106% and 89.6% | RXF 393 renal; 10 µM unless noted 114% and 96.6% | SF-268 CNS; 10 µM unless noted 107% and 99.5% | SF-295 CNS; 10 µM unless noted 108% and 98.1% | SF-539 CNS; 10 µM unless noted 97.8% | UACC-257 melanoma; 10 µM unless noted 105% | M14 melanoma; 10 µM unless noted 97.3% and 96.8%

CC1=C(/C=C/C(C)=C/C=C/C(C)=C/C(=O)O)C(C)(C)CCC1
inactive: NCI-H23 lung; 10 µM unless noted 86.6% and 96.1% and 98.3% | NCI-H226 lung; 10 µM unless noted 93% and 92.1% and 88.2% | NCI-H322M lung; 10 µM unless noted 94.2% and 101% | HOP-62 NSCLC 73% and 75.4% | NCI-H460 lung; 10 µM unless noted 91.2% and 91.7% and 90.6% | HOP-92 NSCLC; 10 µM unless noted 66.8% and 77% and 26.4% | NCI-H522 lung; 10 µM unless noted 64.8% and 79.3% | A549/ATCC NSCLC; 10 µM unless noted 73.4% and 88.2% and 80.3% | 786-0 renal; 10 µM unless noted 96.6% and 85.6% and 102% | COLO 205 colon 108% and 93.2% and 145% | DU-145 prostate; 10 µM unless noted 103% and 83.3% | K-562 leukemia; 10 µM unless noted 108% and 89.5% | MALME-3M melanoma; 10 µM unless noted 69.1% and 35.6% and 70.6% | MDA-MB-231 breast; 10 µM unless noted 78.1% and 82.2% and 85.1% | RXF 393 renal; 10 µM unless noted 94.2% and 89.6% and 91.3% | SF-268 CNS; 10 µM unless noted 91.7% and 92.9% and 101% | SF-295 CNS; 10 µM unless noted 69.3% and 88.1% and 114% | SF-539 CNS; 10 µM unless noted 88.7% and 62.2% and 86.1% | UACC-257 melanoma; 10 µM unless noted 94.7% and 82.5% and 93.9% | M14 melanoma; 10 µM unless noted 109% and 95.3% and 91.5%

Cn1cc(-c2cc3c(Nc4ccc(CC(=O)Nc5cc(C(C)(C)C)on5)cc4)ncnc3[nH]2)cn1
active: NCI-H23 lung; 10 µM unless noted -34% and -14% | NCI-H226 lung; 10 µM unless noted -2.21% and -21.5% | NCI-H322M lung; 10 µM unless noted -15.1% and -11.4% | HOP-62 NSCLC -11.3% and -15.3% | NCI-H460 lung; 10 µM unless noted -4.56% and 3.41% | HOP-92 NSCLC; 10 µM unless noted 5.01% and -5.97% | NCI-H522 lung; 10 µM unless noted -35.7% and -46.8% | A549/ATCC NSCLC; 10 µM unless noted 4.17% and 8.31% | 786-0 renal; 10 µM unless noted 5.07% and 3.24% | COLO 205 colon -36.6% and -33.4% | DU-145 prostate; 10 µM unless noted -15% and -3.89% | K-562 leukemia; 10 µM unless noted 4.78% and 3.56% | MALME-3M melanoma; 10 µM unless noted -50.5% and -22.7% | MDA-MB-231 breast; 10 µM unless noted -6.46% and -3.49% | RXF 393 renal; 10 µM unless noted -51.7% and -45.7% | SF-268 CNS; 10 µM unless noted -27.7% and -23.3% | SF-295 CNS; 10 µM unless noted -0.861% and 7.57% | SF-539 CNS; 10 µM unless noted -49.9% and -49% | UACC-257 melanoma; 10 µM unless noted -11.9% and -15.9% | M14 melanoma; 10 µM unless noted -34.2% and -49.5%

O=[N+]([O-])c1ccc2nc3c4ccccc4c4ccccc4c3nc2c1
inactive: NCI-H23 lung; 10 µM unless noted 81.8% | NCI-H226 lung; 10 µM unless noted 41.5% | NCI-H322M lung; 10 µM unless noted 92.6% | HOP-62 NSCLC 90% | NCI-H460 lung; 10 µM unless noted 68.4% | HOP-92 NSCLC; 10 µM unless noted 61% | NCI-H522 lung; 10 µM unless noted 67.2% | A549/ATCC NSCLC; 10 µM unless noted 69.1% | 786-0 renal; 10 µM unless noted 88.6% | COLO 205 colon 71.4% | DU-145 prostate; 10 µM unless noted 100% | K-562 leukemia; 10 µM unless noted 67.4% | MALME-3M melanoma; 10 µM unless noted 98.6% | MDA-MB-231 breast; 10 µM unless noted 70.2% | RXF 393 renal; 10 µM unless noted 96% | SF-268 CNS; 10 µM unless noted 78% | SF-295 CNS; 10 µM unless noted 107% | SF-539 CNS; 10 µM unless noted 91% | UACC-257 melanoma; 10 µM unless noted 82.5% | M14 melanoma; 10 µM unless noted 90.3%

COc1ccc(Cl)cc1C(=O)NCCc1ccc(S(=O)(=O)NC(=O)NC2CCCCC2)cc1
inactive: NCI-H23 lung; 10 µM 103% and 104% | NCI-H23 lung; 100 µM 81.8% | NCI-H226 lung; 10 µM 101% and 97.4% | NCI-H226 lung; 100 µM 62.4% | NCI-H322M lung; 10 µM 96.2% | NCI-H322M lung; 100 µM 88.5% | NCI-H460 lung; 10 µM 103% and 114% | NCI-H460 lung; 100 µM 72.2% | HOP-92 NSCLC; 10 µM 74% and 95.5% | HOP-92 NSCLC; 100 µM 63.6% | NCI-H522 lung; 10 µM 97% | NCI-H522 lung; 100 µM 54.1% | A549/ATCC NSCLC; 10 µM 99.8% and 103% | A549/ATCC NSCLC; 100 µM 57.9% | 786-0 renal; 10 µM 107% and 98.6% | 786-0 renal; 100 µM 75.5% | COLO 205 colon 117% and 112% | DU-145 prostate; 10 µM 124% and 120% | DU-145 prostate; 100 µM 79.8% | K-562 leukemia; 10 µM 102% | K-562 leukemia; 100 µM 66.6% | MALME-3M melanoma; 10 µM 126% and 96.5% | MALME-3M melanoma; 100 µM 71.9% | MDA-MB-231 breast; 10 µM 96.7% and 105% | MDA-MB-231 breast; 100 µM 61.9% | RXF 393 renal; 10 µM 110% and 104% | RXF 393 renal; 100 µM 51.6% | SF-268 CNS; 10 µM 113% and 105% | SF-268 CNS; 100 µM 74.3% | SF-295 CNS; 10 µM 90.2% and 105% | SF-295 CNS; 100 µM 74% | SF-539 CNS; 10 µM 113% and 102% | SF-539 CNS; 100 µM 68.8% | UACC-257 melanoma; 10 µM 106% | UACC-257 melanoma; 100 µM 85.9% | M14 melanoma; 10 µM 113% and 104% | M14 melanoma; 100 µM 67.9%

Reference: PubChem BioAssay (NCI)
